# Source: PubChem BioAssay
# Activity calls are given as the source filed them. Unless noted, how the calls were made is not given here.
# What was measured:
# [1] = compounds binding Alexa647 anti-His antibody – biochemical, small-molecule microarray, 635 nm fluorescence, artefact control for SMM control protein annotation, primary screen (AID 1128); conditions: higher = more signal;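 further: score merges feature fluorescence with signal-to-noise for each printed compound spot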
# [2] = test system: Human papillomavirus type 1a E7 protein (residues 1-88); assay: HPV1a E7 small-molecule binders, primary screen, biochemical, small-molecule microarray, residues 1-88, 635 nm (AID 1129); conditions: small-molecule microarray binding, fluorescence 635 nm; higher = more signal
# [3] = biological target: Focal adhesion kinase 1 (Homo sapiens) (UniProt Q05397); assay: PTK2 protein binding on printed compound slides – biochemical, small-molecule microarray, 635/667 nm fluorescence, BSA, DTT, primary screen (AID 1130); conditions: 635 nm fluorescence, higher = more signal;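 further: composite of spot emission at 667 nm and signal to noise over triplicate slides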
# Focal adhesion kinase 1 (Homo sapiens), sequence (Q05397 whole entry, looked up): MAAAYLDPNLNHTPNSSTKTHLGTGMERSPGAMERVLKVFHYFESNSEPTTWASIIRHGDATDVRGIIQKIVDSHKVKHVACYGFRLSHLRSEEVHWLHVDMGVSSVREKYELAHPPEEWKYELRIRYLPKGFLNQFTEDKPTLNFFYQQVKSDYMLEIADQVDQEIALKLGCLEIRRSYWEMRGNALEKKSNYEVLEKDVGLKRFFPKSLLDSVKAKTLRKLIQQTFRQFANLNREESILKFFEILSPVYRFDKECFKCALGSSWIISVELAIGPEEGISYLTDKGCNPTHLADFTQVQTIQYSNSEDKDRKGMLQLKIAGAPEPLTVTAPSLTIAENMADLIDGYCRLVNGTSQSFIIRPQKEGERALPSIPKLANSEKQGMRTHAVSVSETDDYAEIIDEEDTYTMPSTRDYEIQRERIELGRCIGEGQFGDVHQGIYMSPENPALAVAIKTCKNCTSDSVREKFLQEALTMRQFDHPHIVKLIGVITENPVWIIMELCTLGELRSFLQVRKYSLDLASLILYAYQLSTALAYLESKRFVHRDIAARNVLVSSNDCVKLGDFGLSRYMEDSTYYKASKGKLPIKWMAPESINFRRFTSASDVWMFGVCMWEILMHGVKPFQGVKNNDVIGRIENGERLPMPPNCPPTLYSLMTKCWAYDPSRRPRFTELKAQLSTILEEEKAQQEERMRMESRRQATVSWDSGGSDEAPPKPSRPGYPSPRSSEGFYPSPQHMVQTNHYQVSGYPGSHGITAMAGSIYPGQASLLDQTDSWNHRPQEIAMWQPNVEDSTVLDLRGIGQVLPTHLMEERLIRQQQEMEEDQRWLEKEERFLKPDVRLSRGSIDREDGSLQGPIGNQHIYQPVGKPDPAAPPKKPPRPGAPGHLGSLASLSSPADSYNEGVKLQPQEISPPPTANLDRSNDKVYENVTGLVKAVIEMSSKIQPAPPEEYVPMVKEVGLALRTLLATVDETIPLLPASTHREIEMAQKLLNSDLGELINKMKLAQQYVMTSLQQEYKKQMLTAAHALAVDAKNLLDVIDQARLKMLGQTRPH
# [4] = test system: Fibrinogen (Alexa647-labelled); assay: Alexa647-fibrinogen binding to printed small molecules – biochemical, small-molecule microarray, 635/667 nm fluorescence, artefact control for SMM control-protein annotation, profiling panel (AID 1131); conditions: fibrinogen-A647 binding fluorescence, higher = more signal;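 further: z-score merges 667 nm fluorescence with per-spot signal-to-noise over triplicate slides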
# [5] = biological target: Follistatin (Homo sapiens) (UniProt P19883); assay: FST protein binding to printed compounds – biochemical, small-molecule microarray, 635/667 nm fluorescence, primary screen (AID 1132); conditions: 635 nm fluorescence, higher = more signal
# Follistatin (Homo sapiens), sequence (P19883 whole entry, looked up): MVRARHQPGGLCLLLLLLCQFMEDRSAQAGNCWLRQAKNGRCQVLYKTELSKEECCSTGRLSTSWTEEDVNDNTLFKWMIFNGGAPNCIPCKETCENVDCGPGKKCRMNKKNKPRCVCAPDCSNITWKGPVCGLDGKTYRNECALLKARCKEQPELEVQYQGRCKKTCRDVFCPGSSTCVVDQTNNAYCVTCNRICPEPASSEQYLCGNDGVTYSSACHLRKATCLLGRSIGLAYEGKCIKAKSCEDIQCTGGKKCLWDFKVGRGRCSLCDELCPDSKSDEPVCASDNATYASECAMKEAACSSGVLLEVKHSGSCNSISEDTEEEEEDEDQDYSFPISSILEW
# [6] = biological target: Fibroblast growth factor 2 (Homo sapiens) (UniProt P09038); assay: basic fibroblast growth factor binding to printed compounds – biochemical, small-molecule microarray, 635/667 nm fluorescence, primary screen (AID 1133); conditions: FGF2, fluorescence 635/667, higher = more signal
# Fibroblast growth factor 2 (Homo sapiens), sequence (P09038 whole entry, looked up): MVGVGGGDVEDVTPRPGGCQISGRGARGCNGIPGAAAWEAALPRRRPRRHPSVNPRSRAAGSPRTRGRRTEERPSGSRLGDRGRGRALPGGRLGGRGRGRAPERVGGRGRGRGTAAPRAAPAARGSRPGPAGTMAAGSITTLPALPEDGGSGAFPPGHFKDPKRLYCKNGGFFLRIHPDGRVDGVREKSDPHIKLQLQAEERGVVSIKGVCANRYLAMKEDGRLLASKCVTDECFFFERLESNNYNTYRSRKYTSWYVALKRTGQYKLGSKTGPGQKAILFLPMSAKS
# [7] = JC-1 mitochondrial potential readout, lung cancer cells – cell-based, A549, JC-1 fluorescence, basal, 24 h, 100 nL, profiling panel (AID 1138); conditions: higher = more signal;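 further: A549 lung adenocarcinoma cells under basal conditions with no added stimulus; test concentration not given here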
# Lefty1 = Lefty1 protein binding to printed compounds – biochemical, small-molecule microarray, 635/667 nm fluorescence, primary screen (AID 1139); conditions: fluorescence 635/667, higher = more signal
# [8] = test system: wheat germ agglutinin (Triticum aestivum), Alexa647-labelled; assay: Alexa647-WGA lectin binding to printed small molecules – biochemical, small-molecule microarray, 635/667 nm fluorescence, artefact control for SMM control-protein annotation, profiling panel (AID 1140); conditions: WGA-A647 binding, 635 nm fluorescence, higher = more signal;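 further: score merges 667 nm feature emission with signal to noise over triplicate slides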
# [9] = biological target: Luciferin 4-monooxygenase (Photinus pyralis) (UniProt P08659); assay: inhibition of purified Photinus pyralis luciferase – biochemical, luminescence, purified enzyme, 2006 set, primary screen (AID 1141); conditions: purified firefly luciferase, SteadyGlo luminescence, 30 min; higher = more signal, called active from +8 up or from −8 down;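 further: cell-free assay with purified firefly luciferase at 100 ng per well in PBS; test concentration not given here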
# Luciferin 4-monooxygenase (Photinus pyralis), sequence (P08659 whole entry, looked up): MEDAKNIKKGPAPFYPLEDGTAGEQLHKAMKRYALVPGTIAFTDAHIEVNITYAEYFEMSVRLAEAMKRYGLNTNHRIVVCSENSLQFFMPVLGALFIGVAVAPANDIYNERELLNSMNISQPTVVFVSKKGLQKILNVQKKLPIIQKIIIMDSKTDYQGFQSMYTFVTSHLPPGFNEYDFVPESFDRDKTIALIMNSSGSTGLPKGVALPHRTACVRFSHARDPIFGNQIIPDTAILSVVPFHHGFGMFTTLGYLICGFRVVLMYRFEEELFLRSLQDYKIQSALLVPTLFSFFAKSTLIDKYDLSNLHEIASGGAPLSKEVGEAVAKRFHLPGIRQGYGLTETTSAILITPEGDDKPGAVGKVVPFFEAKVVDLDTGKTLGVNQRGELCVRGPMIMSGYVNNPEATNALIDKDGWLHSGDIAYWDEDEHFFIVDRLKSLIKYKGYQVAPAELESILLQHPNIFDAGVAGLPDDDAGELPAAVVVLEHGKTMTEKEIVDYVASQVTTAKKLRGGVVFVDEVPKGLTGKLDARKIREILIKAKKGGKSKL
# [10] = test system: Wnt5a (protein binding on small-molecule microarray); assay: small molecules binding Wnt5a protein – biophysical, small-molecule microarray, 635/667 nm fluorescence, primary screen (AID 1142); conditions: 635 nm fluorescence, higher = more signal;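 further: fluorescence read at 667 nm with signal to noise per printed feature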
# [11] = ATP-based viability of Huh7 replicon cells – cell-based, CellTiter-Glo luminescence, basal, 48 h, cytotoxicity control for HCV replication inhibitor project, primary screen (AID 1143); conditions: higher = more signal, called active from +8 up or from −8 down;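 further: Huh7 hepatoma cells carrying a hepatitis C replication reporter with no stimulus; test concentration not given here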
# [12] = Pseudomonas biofilm growth suppression – PAO1 strain, BacTiter-Glo luminescence, LB-PBS, primary screen (AID 1144); conditions: P. aeruginosa PAO1 biofilm, 12 h, higher = more signal
# [13] = basal CRE-LacZ reporter activity in PC12 – cell-based, unstimulated, primary screen (AID 1145); conditions: no forskolin, luminescence, 4.5 h, higher = more signal, called active from +8 up or from −8 down
# [14] = forskolin-driven CRE-LacZ activity in PC12 – cell-based, CRE-LacZ reporter, forskolin-stimulated, primary screen (AID 1146); conditions: luminescence, 4.5 h, higher = more signal, called active from +8 up or from −8 down;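 further: PC12 cells with 6xCRE LacZ reporter stimulated by forskolin 10 µM; beta-galactosidase reporter signal reflecting CREB driven transcription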
# [15] = biological target: Streptavidin (Streptomyces avidinii) (UniProt P22629); assay: compounds binding control protein streptavidin – biophysical, small-molecule microarray, 635/667 nm fluorescence, artefact control for SMM compound annotation, primary screen (AID 1147); conditions: higher = more signal;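 further: signal reflects streptavidin binding to arrayed compounds as a control protein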
# Streptavidin (Streptomyces avidinii), sequence (P22629 whole entry, looked up): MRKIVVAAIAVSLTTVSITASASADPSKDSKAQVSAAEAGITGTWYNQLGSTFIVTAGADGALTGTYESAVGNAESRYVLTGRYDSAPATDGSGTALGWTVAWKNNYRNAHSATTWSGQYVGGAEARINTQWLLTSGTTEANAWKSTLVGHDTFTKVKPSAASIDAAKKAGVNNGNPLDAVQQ
# [16] = probe aInhba binding on compound microarray – biochemical, small-molecule microarray, 635/667 nm fluorescence, primary screen (AID 1148); conditions: higher = more signal;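 further: score merges 667nm spot fluorescence with signal-to-noise for antibody binding to printed compounds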
# Torsin-1A (Homo sapiens) [17] = biological target: Torsin-1A (Homo sapiens) (UniProt O14656); assay: TOR1A wild-type binding on microarray – cell lysate, small-molecule microarray, lysate, 635/667 nm, primary screen (AID 1149); conditions: COS7 hTOR1A-WT lysate, 635 nm fluorescence, higher = more signal
# Torsin-1A (Homo sapiens), sequence (O14656 whole entry, looked up): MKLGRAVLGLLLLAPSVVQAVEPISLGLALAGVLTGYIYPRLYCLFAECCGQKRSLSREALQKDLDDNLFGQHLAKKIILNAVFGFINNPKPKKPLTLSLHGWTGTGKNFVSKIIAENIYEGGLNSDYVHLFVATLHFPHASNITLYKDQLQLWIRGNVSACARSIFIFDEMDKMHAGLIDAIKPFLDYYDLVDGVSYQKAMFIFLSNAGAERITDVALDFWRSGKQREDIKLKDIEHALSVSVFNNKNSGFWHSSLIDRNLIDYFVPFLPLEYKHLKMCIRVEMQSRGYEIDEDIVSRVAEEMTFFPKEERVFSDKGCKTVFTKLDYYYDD
# Torsin-1A (Homo sapiens) [18] = biological target: Torsin-1A (Homo sapiens) (UniProt O14656); assay: torsin A mutant lysate binding on microarrays – cell lysate, small-molecule microarray, COS7 lysate, 635/667 nm fluorescence, primary screen (AID 1150); conditions: COS7 hTOR1A mutant lysate, 635 nm fluorescence, higher = more signal;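 further: score pools 667 nm emission and signal to noise measuring lysate protein binding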
# [19] = test system: Sonic hedgehog protein (Shh); assay: Sonic hedgehog microarray binding compounds – biochemical, small-molecule microarray, 635/667 nm fluorescence, primary screen (AID 1151); conditions: 635 nm fluorescence, higher = more signal;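 further: Shh protein binding to compounds spotted on small-molecule microarray slides; score combines spot fluorescence intensity with signal-to-noise across triplicate slides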
SMILES,composite z-score [1],composite z-score [2],composite z-score [3],composite z-score [4],composite z-score [5],composite z-score [6],z-score [7],composite z-score (Lefty1),composite z-score [8],z-score [9],composite z-score [10],z-score [11],z-score [12],z-score [13],z-score [14],composite z-score [15],composite z-score [16],composite z-score (Torsin-1A (Homo sapiens) [17]),composite z-score (Torsin-1A (Homo sapiens) [18]),composite z-score [19]
O=C(CS)NCCCCCNC(=O)[C@H]1C[C@H]2C(=O)N3CCC[C@H]3C(=O)N2[C@H]1c1cccc(OCCO)c1,3.13,1.11,2.11,0.65,1.45,1.92,0.509,1.65,0.777,-1.22 (inactive),0.76,0.0319 (inactive),0.162 (inactive),-0.126 (inactive),0.899 (inactive),0.0654,-0.016,0.581,0.751,1.99
CCOC(=O)NN=C1C[C@@H](O)[C@@H](O)[C@@H]2[C@@H]3C(=O)N(C4CCCCC4)C(=O)[C@@H]3CC[C@H]12,0.0946,0.832,0.25,0.657,0.061,0.0615,-1.13,0.78,0.395,0.63 (inactive),-0.064,-0.779 (inactive),0.786 (inactive),0.341 (inactive),0.174 (inactive),-0.0615,-0.111,0.218,0.568,0.369
COCCOC(=O)N1C(=O)[C@@]2(c3cc(C#Cc4ccc(OC)cc4)ccc31)[C@H](c1ccc(O)cc1)N1[C@H](c3ccccc3)[C@H](c3ccccc3)OC(=O)[C@H]1[C@@H]2C(N)=O,0.308,1.17,0.126,0.972,1.3,0.852,-1.47,0.728,0.779,0.556 (inactive),0.586,-2.75 (inactive),-0.97 (inactive),-0.752 (inactive),-0.94 (inactive),0.417,-0.0947,0.187,0.825,1.44
O=C1[C@H]2[C@H]3[C@H](O)[C@H](O)CC(=NOC[C@@H](O)COCc4ccco4)[C@H]3CC[C@H]2C(=O)N1C1CCCCC1,-0.0844,-0.476,-0.329,-1.02,1.21,1.07,-0.948,1.3,-1.22,0.822 (inactive),0.257,-2.97 (inactive),-0.925 (inactive),3.33 (inactive),0.279 (inactive),-0.112,0.158,2.07,1.64,1.54
Cc1ccc(C2CC=C(C(=O)O)CN2S(=O)(=O)c2ccc(C)cc2)cc1 (stereo not given),1.26,1.17,0.286,0.566,0.158,0.0208,-1.23,0.0504,0.718,1.64 (inactive),0.212,0.0273 (inactive),-0.119 (inactive),-0.378 (inactive),0.707 (inactive),0.169,-0.024,0.427,0.426,-0.065
CCCCCCc1nc(CCCc2cc3c(c(CCCCCC)n2)[Si](C(C)C)(C(C)C)O[C@H]3c2ccccc2)cc2c1[Si](C(C)C)(C(C)C)O[C@H]2c1ccccc1,-0.246,-0.526,-0.43,-1.19,0.385,-0.0811,0.669,0.778,-0.0778,0.733 (inactive),-0.0661,-0.636 (inactive),0.182 (inactive),-0.0106 (inactive),-0.222 (inactive),0.0479,-0.0972,-0.285,-0.0949,0.406
O=C(CS)NCCCCCNC(=O)[C@@H]1C[C@@H]2C(=O)N[C@@H](Cc3ccccc3)C(=O)N2[C@@H]1c1ccc(O)cc1,2.33,1.21,0.661,-0.0141,1.31,1.29,-0.208,0.233,0.304,-3.79 (inactive),0.835,-0.0984 (inactive),-0.616 (inactive),0.692 (inactive),-0.981 (inactive),-0.859,-0.128,0.489,0.845,0.981
COc1ccc(-c2ccc3c(n2)CCCN3CC(O)CN2CCCc3nc(C)c(C)cc32)cc1 (stereo not given),2.62,0.478,0.351,0.733,1,0.62,1.7,1.05,1.03,-1.2 (inactive),0.268,-0.154 (inactive),-0.0522 (inactive),-0.0779 (inactive),0.536 (inactive),1.52,0.276,0.785,1.15,1.19
COc1ccc(COC(=O)NN=C2C[C@@H](O)[C@@H](O)[C@@H]3[C@@H]4C(=O)N(c5ccc(F)cc5F)C(=O)[C@@H]4CC[C@@H]23)cc1,0.257,-0.769,0.0141,0.794,-0.409,-0.0007,-0.604,-0.291,0.744,0.506 (inactive),-0.207,0.0335 (inactive),1.02 (inactive),1.61 (inactive),-0.0874 (inactive),0.509,-0.0762,-0.372,0.389,-1.13
C[C@H]1CC[C@@H](C(=O)O)N[C@@H]1c1ccc(C#CCN(C)C)cc1,0.601,0.34,0.0583,0.54,0.682,0.453,1.04,0.343,0.117,-0.931 (inactive),0.163,0.141 (inactive),-0.0379 (inactive),1.83 (inactive),-1.12 (inactive),0.85,-0.273,0.363,0.323,0.427
CCOC(=O)CCN1C(=O)[C@H]2[C@H]3[C@H](O)C=CC(=O)[C@@H]3CC[C@H]2C1=O,0.147,0.621,0.122,0.11,0.488,0.49,0.0322,0.345,0.307,-0.371 (inactive),-0.244,0.507 (inactive),-0.281 (inactive),-0.115 (inactive),-0.297 (inactive),0.225,0.0104,0.327,-0.364,0.425
CCOC(=O)NN=C1C[C@@H](O)[C@@H](O)[C@@H]2[C@@H]3C(=O)N(C[C@@H]4CCCO4)C(=O)[C@@H]3CC[C@@H]12,0.193,0.329,0.295,0.216,0.306,0.436,0.39,0.344,0.386,-0.439 (inactive),-0.0127,0.0688 (inactive),0.139 (inactive),-0.658 (inactive),0.75 (inactive),0.293,-0.0933,0.298,0.76,0.111
CCCNC(=O)[C@@H]1c2ccccc2C(=O)N(Cc2ccccc2Cl)[C@H]1c1ccc(CO)cc1,2.58,1.19,0.497,0.691,1.36,1.3,3.16,1.1,1.09,-1.54 (inactive),0.4,-1.44 (inactive),0.378 (inactive),-0.412 (inactive),-0.366 (inactive),0.802,0.264,0.174,0.461,1.9
CN1C(=O)[C@@]2(CCC(=O)OC(C)(C)C)N=C(c3ccc(OCCCO)cc3)O[C@H]2c2ccccc21,1.87,1.17,0.102,0.411,1.36,0.611,1.33,0.369,0.761,-2.62 (inactive),0.0942,-4.68 (inactive),-1.73 (inactive),0.652 (inactive),-1.92 (inactive),-0.235,0.0649,-0.132,0.43,1.5
CCOC(=O)CCN1C(=O)[C@H]2[C@H]3[C@H](O)[C@H](O)CC(=O)[C@H]3CC[C@H]2C1=O,0.683,0.676,-0.186,0.29,0.369,0.364,-0.648,0.413,0.125,0.524 (inactive),0.0032,-3.04 (inactive),-0.829 (inactive),0.429 (inactive),-0.236 (inactive),0.275,-0.183,0.269,0.326,0.693
COC(=O)[C@@]1(Cc2ccc(F)cc2)[C@@H]2C(=CC(=O)[C@H]2CC(=O)C(=O)N(C)C)CN1C(=O)c1ccccc1,2.36,1.26,1.09,0.981,0.635,-0.54,0.589,-0.421,0.847,1.24 (inactive),0.392,-3.59 (inactive),0.504 (inactive),-0.179 (inactive),-0.196 (inactive),1.7,0.38,-0.441,0.283,-0.367
COCCOC(=O)N1C(=O)[C@@]2(c3cc(C#CC4(O)CCCCCC4)ccc31)[C@H](c1ccc(OCCO)cc1)N1[C@H](c3ccccc3)[C@H](c3ccccc3)OC(=O)[C@H]1[C@@H]2C(=O)NC[C@H](O)c1ccccc1,1.67,1.21,0.184,0.946,1.15,0.909,-1.52,0.907,0.784,-1.05 (inactive),0.524,-5.42 (inactive),-0.903 (inactive),-0.61 (inactive),0.753 (inactive),0.246,0.0658,0.225,0.514,1.23
CC(C)C[C@@H]1NC(=O)[C@H]2C[C@@H](C(=O)O)[C@@H](c3ccc(O)cc3)N2C1=O,3.44,-0.526,-0.199,-0.0448,1.34,0.85,-0.986,0.874,0.242,-1.2 (inactive),0.0112,-0.354 (inactive),-0.1 (inactive),0.281 (inactive),-0.627 (inactive),0.0925,-0.0521,0.884,0.285,1.67
